HSV augment: increases HSV replication in cells. HSV replication augmentation in cells, fold increase. 220,000 tested, 0.005% active. maximum fold increase. AID 1956; in the data active means maximum fold increase above about 1.5; tested in PC3 cells
Arbovirus inh: arbovirus infection inhibition; arbovirus infection cell-based antiviral screen; inhibition, % at 10 µM; 200,000 tested, 0.37% active; in the data active means inhibition above about 30%
Measles CPE: protection of cells from measles virus | Measles virus-infected cells, CPE protection, absorbance | protection (pct of control), % at 4 µM | 140,000 tested, 1.5% active; in the data active means protection mostly above about 24%, no sharp cut-off; inactive means mostly below about 26%
ROMK primary: modulators of human ROMK potassium channel; P48048; B-score at 10 µM; 130,000 tested, 2% active; Tet-inducible ROMK, thallium flux fluorescence; actives lie on both sides;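 active means signal ratio slope over the read window, or its plate-corrected B-score, at least 3 SD from the plate mean, either direction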;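 further: B-score of the F/F0 ratio slope over 7 to 12 s after thallium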
Target sequence (P48048 whole entry, looked up): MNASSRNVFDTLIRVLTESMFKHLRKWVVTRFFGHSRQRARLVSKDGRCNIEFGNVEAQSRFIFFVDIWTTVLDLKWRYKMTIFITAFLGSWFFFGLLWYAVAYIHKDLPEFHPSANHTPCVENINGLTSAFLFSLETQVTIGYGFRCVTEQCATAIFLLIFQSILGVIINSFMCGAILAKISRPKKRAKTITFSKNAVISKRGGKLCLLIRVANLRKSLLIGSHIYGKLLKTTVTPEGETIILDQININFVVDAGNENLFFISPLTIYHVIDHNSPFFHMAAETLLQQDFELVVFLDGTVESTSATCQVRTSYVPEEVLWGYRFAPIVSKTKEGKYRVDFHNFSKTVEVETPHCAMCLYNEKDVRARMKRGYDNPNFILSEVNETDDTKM
KCC2 mod: modulates chloride dependent transport by human KCC2; 190,000 tested, 2.2% active; KCC2 cells, thallium flux FluoZin-2 fluorescence; B-score of Tl+ flux slope (higher = more flux/activation; lower = inhibition) at 10 µM; Q9H2X9;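 active means thallium flux slope and its plate-corrected score both differing from the plate sample mean at a set confidence after two filtering rounds, in either direction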;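 further: slope of fluorescence scaled to starting intensity during 10 to 20 s after thallium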
Numbers without * were called inactive. An excerpt weighted towards active compounds, which were near 4% of everything screened.

Screening O=C(CSc1nc2ccccc2c(=O)n1Cc1ccc(Cl)cc1)NCc1cccs1 returned HSV augment inactive, Arbovirus inh -6.0, Measles CPE 20.6, ROMK primary 0.599 and KCC2 mod 3.54.
Screening CCOC(=O)c1ccc(NC(=S)NC2CCCC2)cc1 returned HSV augment inactive, Arbovirus inh 0.3, Measles CPE 44.0* and KCC2 mod 0.0231.
`Cn1c(C(=O)NCCCN2CCN(c3ccccc3F)CC2)cc2c(=O)[nH]c3ccccc3c21` gave HSV augment inactive, Arbovirus inh -1.9, Measles CPE 4.8 and KCC2 mod -1.32.
Screening COc1cc(COc2ccc3c(C)c(Cc4ccccc4)c(=O)oc3c2)cc(OC)c1OC returned HSV augment inactive, Arbovirus inh -12.2 and Measles CPE 16.0.
Screening c1ccc(C2=NN(c3ccccc3)CC2)cc1 returned HSV augment inactive and KCC2 mod -0.423.
For CC12CCC(C(=O)N/N=C/c3ccc(O)cc3O)(OC1=O)C2(C)C (centres undefined) the results were HSV augment inactive and KCC2 mod -0.295.
Screening COC(=O)c1c(-c2cc(C)ccc2C)csc1NC(=O)C1CC=CCC1C(=O)O (centres undefined) returned HSV augment inactive, Arbovirus inh 29.2, ROMK primary -0.92 and KCC2 mod -2.1.
CCC(=O)N(CCc1ccc(OC)c(OC)c1)Cc1cc2ccc(C)cc2n2nnnc12 was read as HSV augment inactive, Arbovirus inh 0.6, ROMK primary -0.016 and KCC2 mod -0.772.
For CC12CCC(C(=O)Nc3ccccc3Cl)(C(Br)C1=O)C2(C)C (centres undefined) the results were HSV augment inactive, Arbovirus inh -6.3, Measles CPE 36.3*, ROMK primary -1.19 and KCC2 mod -0.627.
`Cc1ccc2nc3c(cc2c1)c(NC(=O)c1ccccn1)nn3CC(C)C` gave HSV augment inactive, Arbovirus inh 5.7 and Measles CPE 3.1.
For Cc1ccccc1Nc1nc(N)nc(COC(=O)c2cccn2C)n1 the results were HSV augment inactive, Arbovirus inh -4.5, Measles CPE 4.3 and KCC2 mod -0.0204.
Screening CCCOC(=O)Oc1ccc2c(=O)c(Oc3cc(C)cc(C)c3)coc2c1 returned HSV augment inactive, Arbovirus inh -2.5, Measles CPE 20.1*, ROMK primary -0.257 and KCC2 mod -1.02.
For Cc1nnc(NC(=O)c2ccc(S(=O)(=O)N(C)Cc3ccccc3)cc2)o1 the results were HSV augment inactive, Arbovirus inh -14.0, Measles CPE 14.4 and ROMK primary 0.257.
For COc1ccccc1C(=O)NCCCNc1ccc([N+](=O)[O-])cc1 the results were HSV augment inactive, Arbovirus inh -3.7, Measles CPE 26.6*, ROMK primary -0.000814 and KCC2 mod 0.969.
For COC(=O)c1sccc1NC(=O)c1csc(C)c1 the results were HSV augment inactive, Arbovirus inh 2.5, Measles CPE 25.4* and KCC2 mod 0.22.
`CCOc1ccc(N/C(N)=N/c2nc(CSc3nnnn3-c3ccccc3)cc(=O)[nH]2)cc1` gave HSV augment inactive and KCC2 mod 0.821.
`CC(C)c1nc(=S)c2ccccc2[nH]1` gave HSV augment inactive, Arbovirus inh 7.9, Measles CPE 17.3 and KCC2 mod 18.9*.
Cc1cccc(NC(=S)NC(=O)c2cc(-c3ccccc3)nc3ccccc23)c1 was read as HSV augment inconclusive, Arbovirus inh 7.2, Measles CPE 22.4 and KCC2 mod 8.49*.
`CC(C)CC(=O)O/N=C1\C(=O)N(Cc2ccc(Cl)cc2)c2ccc([N+](=O)[O-])cc21` gave HSV augment inactive, Arbovirus inh 11.3, Measles CPE 7.8 and KCC2 mod 0.497.
`Cc1oc(-c2ccccc2Cl)nc1CS(=O)CC(=O)NCc1cccs1` (centres undefined) gave HSV augment inactive, Arbovirus inh -3.8 and Measles CPE 19.8.
Screening CCOc1cccc(C(=O)NC(=S)Nc2ccccc2)c1 returned HSV augment inactive, Arbovirus inh -2.0, Measles CPE 10.1, ROMK primary 0.0632 and KCC2 mod 18.6*.
Screening Oc1c(N=NC(=S)Nc2ccccc2F)c2ccccc2n1Cc1ccccc1Cl returned HSV augment inactive, Arbovirus inh -5.7, ROMK primary -0.781 and KCC2 mod 3.81.
`O=C(Nc1ccccc1-c1ccccc1)c1cccc(C(F)(F)F)c1` gave HSV augment inactive, Arbovirus inh -3.2, Measles CPE 3.1, ROMK primary 0.9 and KCC2 mod -0.496.
`CCc1cc(-c2n[nH]c(=S)n2-c2ccccc2C)cs1` gave Arbovirus inh 9.3, Measles CPE 7.0, ROMK primary -0.341 and KCC2 mod 1.68.
`COC(=O)N1C/C=C\C(c2ccc(OC)cc2)N(Cc2ccc(F)cc2)C(=O)C1` (centres undefined) gave HSV augment inactive and KCC2 mod 0.153.
`COc1ccc(CN(C(=O)c2oc3ccccc3c2C)C2CCS(=O)(=O)C2)cc1OC` (centres undefined) gave HSV augment inactive, Arbovirus inh 87.3* and Measles CPE 13.6.
For COc1ccc(C(C)(C)C)cc1NC(=O)C1C2C=CC(C2)C1C(=O)O (centres undefined) the results were HSV augment inactive, Arbovirus inh 2.4, Measles CPE 33.8*, ROMK primary -0.56 and KCC2 mod -0.302.
For COc1ccc(Cc2[nH]n3c(=O)c(Cl)c(C)nc3c2-c2ccccc2)cc1 the results were HSV augment inactive, Arbovirus inh -10.5, ROMK primary -1.46 and KCC2 mod -1.29.
CC(C)n1c(=S)[nH]c2ccccc2c1=O was read as HSV augment inactive, Arbovirus inh -5.7, Measles CPE 2.9 and KCC2 mod 37.5*.
O=C(/C=C/c1ccccc1)NC(NC(=S)Nc1cccc(O)c1)C(Cl)(Cl)Cl (centres undefined) was read as HSV augment inactive, Arbovirus inh -8.0, Measles CPE 13.0, ROMK primary -1.26 and KCC2 mod -1.85.
Screening COc1ccccc1C(=O)N/N=C/c1ccc(Cl)s1 returned HSV augment inactive, Arbovirus inh 2.1, Measles CPE 10.7, ROMK primary -0.468 and KCC2 mod -1.88.
`COc1cc(OC)cc(-c2nnc(Nc3nc4c(F)cccc4s3)o2)c1` gave HSV augment inactive, Arbovirus inh -17.9, Measles CPE 12.9, ROMK primary 2.02 and KCC2 mod 9.14*.
Screening S=C(Nc1ccccc1)Nc1cc(Cl)ccc1Oc1ccccc1 returned HSV augment inactive, Arbovirus inh 0.1 and Measles CPE 32.9*.
For CC12CC3CC(C)(C1)CC(C(=O)NC(=S)N1CCOCC1)(C3)C2 the results were HSV augment inactive, Arbovirus inh -0.8, Measles CPE 6.4 and KCC2 mod 4.99*.
`CCOC(=O)/C(=C/c1ccc(N2CCC(c3ccccc3)=N2)cc1)C(C)=O` gave HSV augment inactive, Arbovirus inh -2.2, Measles CPE 6.2, ROMK primary -3.38* and KCC2 mod -0.619.
`COc1ccc(CNC(=O)CCCc2ccccc2)cc1` gave HSV augment inactive, Arbovirus inh -9.8, Measles CPE 31.2*, ROMK primary -0.663 and KCC2 mod -2.73.
`CCOC(=O)CC(=O)CSc1nc2c(sc(=S)n2-c2ccc(OCC)cc2)c(=O)[nH]1` gave HSV augment inactive, Arbovirus inh 59.7*, Measles CPE 8.2, ROMK primary -1.62 and KCC2 mod -2.44.
